Data taken from PubChem BioAssay (Tox21).
Records with an inconclusive call do not appear. Where a call stands in place of a potency, no number is given. The source made the active and inactive calls. Calls come from the whole dose curve; as a rule, active = well fitted activation curve with a large enough effect in the repeat runs; inconclusive = weak or mixed curves; inactive = flat fitted curve, though single readings scatter.

test: A CellTox Green Cytotoxicity Assay to monitor cytotoxicity in HEK293 cells - 8 hour (AID 1224884); conditions: CellTox Green fluorescence; series mostly up to 76.8 µM; note: nearly all actives have a fitted effect of over 35% in size
From the text: National Center for Advancing Translational Sciences [NCATS]
NIH Chemical Genomics Center [NCGC]
U.S. Environmental Protection Agency [EPA]
National Institutes of Environmental Health Sciences [NIEHS]
National Toxicology Program [NTP]
Cell-based models are critical for drug discovery. Determining the natural cytotoxic effects resulting from test compounds is an essential research activity. A CellTox Green Cytotoxicity Assay to monitor cytotoxicity in real time of continues cell culture during 40 hours of the compound treatment was used to screen Tox21 10K library compounds in Hek293 cells. CellTox Green Cytotoxicity Assay is a nonlytic, homogeneous, biofluorescent method to measure cytotoxicity in cell culture after experimental manipulation. The assay system uses a proprietary asymmetric cyanine dye that is excluded from viable cells but preferentially stains the dead cell's DNA. […] Viable cells produce no appreciable increases in fluorescence. Therefore, the fluorescence signal produced by the binding interaction with dead cell DNA is proportional to cytotoxicity.
The mixture of Hek293 cell suspension and reagents were dispensed at 600cells/6 ul/well in 1536-well tissue culture treated black solid bottom plates using a Multidrop dispenser. After the assay plates were incubated at a 37 C/5% CO2 incubator for 5 hours, 23 nL of compounds dissolved in DMSO, positive and negative controls was transferred to the assay plate by a pintool work station. The plates were incubated at 37 C for 40 hours. The fluorescence intensity were measured at 0h, 8h, 16h, 24h, 32h and 40h time points using ViewLux plate reader during compound treatment.
Potency is the fitted concentration of half-maximal effect.

SMILES | Potency
Cc1cscn1 | inactive
CCCCN1CCCC1C(=O)Nc1c(C)cc(C)cc1C (stereo not given) | 15.1 µM (active)
Cc1cc(O)c(C)c(C)c1O | inactive
CC1(C)S[C@@H]2[C@H](NC(=O)C(c3ccccc3)S(=O)(=O)O)C(=O)N2[C@H]1C(=O)O (stereo not given in full) | inactive
CN1CCCC(n2nc(Cc3ccc(Cl)cc3)c3ccccc3c2=O)CC1 (stereo not given) | inactive
CC(C)C=O | inactive
COC(=O)[C@H]1[C@H]2C[C@@H]3c4[nH]c5cc(OC)ccc5c4CCN3C[C@H]2C[C@@H](OC(=O)/C=C/c2ccc(O)c(OC)c2)[C@@H]1OC | 19 µM (active)
Cc1cc(=O)c2c(O)c3c(O)cc(=O)c4c3c3c(cc(O)c1c23)C(C)(C)C=4O | 7.37 µM (active)
OC1(c2ccccc2)CCNCC1 | inactive
CC=C(Cl)Cl | inactive
CCC(OCCCOC)OC(C)=O (stereo not given) | inactive
CC(=O)c1ccc([N+](=O)[O-])cc1 | inactive
O=C(OC(=O)c1ccccc1)c1ccccc1 | inactive
C=C1CCC2CC1C2(C)C (stereo not given) | inactive
CCCCCC#CC(=O)OC | inactive
CC(CN(C)C)C(C)(O)Cc1ccc(Cl)cc1 (stereo not given) | inactive
C/C=C\C/C=C/CCCCCCCCOC(C)=O | inactive
CCCCC(CC)COP(=O)(O)O (stereo not given) | inactive
C/C=C(/C(=C/C)c1ccc(O)cc1)c1ccc(O)cc1 | inactive
CN(C)CCC=C1c2ccccc2C=Cc2ccccc21 | inactive

SMILES | Potency
CC(=O)N/N=C/c1ccc([N+](=O)[O-])o1 | inactive
CN1C(=O)c2ccccc2C1=O | inactive
COC(=O)c1nc(Cl)c(Cl)nc1N | inactive
C[C@]12CC[C@@H]3c4ccc(O)cc4CC[C@H]3[C@@H]1CC[C@@H]2OC(=O)CCC1CCCC1 | inactive
COC(=O)CCS | inactive
CC1=C(Br)C(=O)C(Br)=C/C1=C(/c1ccccc1S(=O)(=O)O)c1cc(Br)c(O)c(Br)c1C | inactive
CCOC(=O)c1ccccc1C(=C1C=C(Br)C(=O)C(Br)=C1)c1cc(Br)c(O)c(Br)c1 | inactive
Cc1ccccc1S | inactive
CCN(CC)CCNC(=O)COc1ccc(OC)cc1 | inactive
O=C1c2ccccc2C(=O)C1(O)O | inactive
CCCCC(CC)CN (stereo not given) | inactive
COc1ccccc1Oc1c(NS(=O)(=O)c2ccc(C(C)(C)C)cc2)nc(-c2ncccn2)nc1OCCO | inactive
CCCC(=O)C(=O)O | inactive
CC(C)=CC(=O)C=C(C)C | inactive
CCCCN(CCN(CCCC)C(=O)N1CCOCC1)C(=O)N1CCOCC1 | inactive
C=CC(C)(CCC=C(C)C)OC(=O)CC(C)C (stereo not given) | inactive
Oc1c(I)cc(I)c2cccnc12 | inactive
NCCNCCO | inactive
O=[N+]([O-])c1cc(C2CCCCC2)c(O)c([N+](=O)[O-])c1 | inactive
O=[N+]([O-])c1ccc(Nc2ccc(Nc3ccccc3)c(S(=O)(=O)O)c2)c([N+](=O)[O-])c1 | inactive
